# Test results taken from the supplement of paper PMC8007513.
# Counter-ions that a name gives are not always drawn. ± gives the standard error. Screen size: about 1,300 compounds; about 75 (6%) showed an effect of 50% or more. The sample holds strong results, similar compounds and a random draw of the others, so the mix is not that of the screen.
# Tested on: Trichoderma virens ATCC 9645
# Test: growth yield (OD600) relative to untreated control; higher = less growth inhibition
# Settings: compound concentration: 100 uM
# Procedure, shortened: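 Spores of Trichoderma virens ATCC 9645, taken from potato dextrose agar plates grown for 7 days, were suspended at 15,000 spores ml^−1 in potato dextrose broth. In 96-well plates, 100 μl aliquots held library compounds at 100 μM final, either alone or together with a biocide at 200 ng ml^−1, and were grown at 30 °C. A BioTek EL800 read OD600 at 40 h and 72 h. Growth values are given relative to the control lacking both agents and are means of duplicate screens.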
Structure (SMILES),growth yield (40 h),growth yield (72 h)
CN(C)CCOC1=Cc2ccccc2Sc2ccc(Cl)cc21 [Zotepine],89.7 ± 14%,114 ± 11%
CCC(=O)OCC(=O)[C@@]1(OC(=O)CC)[C@H](C)C[C@H]2[C@H]3[C@H]([C@@H](O)C[C@@]21C)[C@@]1(C)C=CC(=O)C=C1C[C@H]3Cl [Alclometasone dipropionate],101 ± 4%,97.7 ± 1.7%
"O=C1c2cccc(O)c2C(=O)c2c(O)cccc21 [1,8-Dihydroxyanthraquinone]",85.8 ± 11%,87.2 ± 8.7%
N=C(N)NCc1cccc(I)c1 [Iobenguane sulfate],105 ± 1.9%,106 ± 1.1%
O=c1[nH]c(=O)n([C@H]2C[C@H](O)[C@@H](CO)O2)cc1C(F)(F)F [Trifluridine],109.9 ± 0.95%,106 ± 1.1%
CC(C)(C)NC[C@@H](O)COc1cccc2c1CCCC2=O [(+) -Levobunolol hydrochloride],100.2 ± 0.16%,98.9 ± 0.1%
O=C(O)COC(=O)Cc1ccccc1Nc1c(Cl)cccc1Cl [Aceclofenac],94.2 ± 2.1%,95.02 ± 0.42%
COc1cccc(N(C)C(=S)Oc2ccc3c(c2)CCCC3)n1 [Liranaftate],0%,0%
O=P(O)(O)C(O)(Cn1ccnc1)P(=O)(O)O [Zoledronic acid hydrate],108 ± 4.5%,109 ± 1.6%
CSc1ccc2c(c1)N(CCC1CCCCN1C)c1ccccc1S2 (stereo not drawn) [Thioridazine hydrochloride],53.8 ± 6.2%,83 ± 2.6%
CCCCOc1ccc(CC(=O)NO)cc1 [Bufexamac],94.2 ± 1.1%,88.1 ± 2.9%
O=C(O)[C@H]1/C(=C/CO)O[C@@H]2CC(=O)N21 [Clavulanate potassium salt],95.5 ± 2.4%,87.9 ± 3.4%
CNCC[C@@H](Oc1cccc2ccccc12)c1cccs1 [(R)-Duloxetine hydrochloride],99.1 ± 2.9%,107 ± 3.1%
CC(C)NCC(O)c1ccc2ccccc2c1 (stereo not drawn) [Pronethalol hydrochloride],98.6 ± 2.1%,99.3 ± 2%
COC(=O)[C@H]1[C@H]2C[C@@H]3c4[nH]c5cc(OC)ccc5c4CCN3C[C@H]2C[C@@H](OC(=O)c2cc(OC)c(OC)c(OC)c2)[C@@H]1OC [Reserpine],107 ± 5.4%,107 ± 2.8%
C=CCN1CCCC1CNC(=O)c1cc2nn[nH]c2cc1OC (configuration not stated) [Alizapride hydrochloride],108 ± 4.3%,109 ± 2.7%
Nc1nc2c(ncn2COC(CO)CO)c(=O)[nH]1 [Ganciclovir],106 ± 4.3%,103 ± 4%
CC(=O)N(CC(C)C(=O)O)c1c(I)cc(I)c(N)c1I (configuration not stated) [Iocetamic acid],107 ± 1.6%,104 ± 1.1%
CN(C)CCN(Cc1ccc(Cl)cc1)c1ccccn1 [Chloropyramine hydrochloride],98.8 ± 1.9%,96.2 ± 2.6%
Cc1c(NC(C)C)c(=O)n(-c2ccccc2)n1C [Isopyrin hydrochloride],100.9 ± 0.79%,96.17 ± 0.52%
CC(N/C(=N\C#N)Nc1ccncc1)C(C)(C)C (configuration not stated) [Pinacidil],100 ± 2.2%,103 ± 0.21%
CCCCOc1cc(C(=O)NCCN(CC)CC)c2ccccc2n1 [Dibucaine],101.02 ± 1e-14%,98.37 ± 0.21%
CCOC1O[C@H]([C@@H](COCc2ccccc2)OCc2ccccc2)[C@H](OCc2ccccc2)[C@H]1O (stereo partly drawn) [Tribenoside],90.2 ± 6%,87.2 ± 6.2%

Structure (SMILES),growth yield (40 h),growth yield (72 h)
Clc1ccc(COC(Cn2ccnc2)c2ccc(Cl)cc2Cl)c(Cl)c1 (configuration not stated) [Miconazole],1.43 ± 1.1%,1.47 ± 0.63%
CCCCOc1ccc(C(=O)CCN2CCCCC2)cc1 [Dyclonine hydrochloride],93.6 ± 3%,98.7 ± 1.6%
CCOCCn1c(N2CCCN(C)CC2)nc2ccccc21 [Emedastine],98.96 ± 0.16%,96.9 ± 2.7%
CC[C@H](C)C(=O)O[C@H]1C[C@@H](C)C=C2C=C[C@H](C)[C@H](CC[C@@H]3C[C@@H](O)CC(=O)O3)[C@H]21 [Lovastatin],94.8 ± 5.2%,94.5 ± 3.2%
CCCCOC(=O)c1ccc(O)cc1 [Butylparaben],46.4 ± 2.2%,49.5 ± 0.84%
CC1=C(CC(=O)O)c2cc(F)ccc2/C1=C\c1ccc([S+](C)[O-])cc1 (configuration not stated) [Sulindac],90.1 ± 1.1%,86.31 ± 0.73%
Cc1cc(N)c2ccccc2[n+]1CCCCCCCCCC[n+]1c(C)cc(N)c2ccccc21 [Dequalinium dichloride],2.54 ± 1.6%,2.2 ± 1.4%
N=C(N)c1ccc(OCCCCCOc2ccc(C(=N)N)cc2)cc1 [Pentamidine isethionate],1.91 ± 0.95%,1.78 ± 0.52%
O=C(NCC(O)CO)c1c(I)c(C(=O)NCC(O)CO)c(I)c(N(CCO)C(=O)CO)c1I (stereo not drawn) [Ioversol],101 ± 5.4%,98.1 ± 2.8%
CCOc1ccccc1OCC1CNCCO1 (stereo not drawn) [Viloxazine hydrochloride],99.6 ± 1.8%,96.4 ± 1.4%
O=C(NCCN1CCOCC1)c1ccc(Cl)cc1 [Moclobemide],102 ± 2.1%,106 ± 2%
CO[C@@]1(NC(=O)C(C(=O)O)c2ccc(O)cc2)C(=O)N2C(C(=O)O)=C(CSc3nnnn3C)CO[C@@H]21 (some centres not stated) [Moxalactam disodium salt],96.1 ± 0.16%,92.71 ± 0.63%
CCN(CC)CCNc1ccc(CO)c2sc3ccccc3c(=O)c12 [Hycanthone],118 ± 4.1%,114.7 ± 0.63%
CC(=O)OC[C@H]1O[C@@H]([S-])[C@H](OC(C)=O)[C@@H](OC(C)=O)[C@@H]1OC(C)=O.CCP(CC)CC.[Au+] [Auranofin],25.6 ± 2.1%,33 ± 2%
O=C(O)Cc1sc(-c2ccccc2)nc1-c1ccc(Cl)cc1 [Fentiazac],63.1 ± 4.3%,88.8 ± 4.9%
CC(C(=O)O)c1ccc(-c2ccccc2)c(F)c1 (configuration not stated) [Flurbiprofen],72.9 ± 3%,86.5 ± 3.9%
CCOC(=O)c1ccc(OC(=O)CCCCCNC(=N)N)cc1 [Gabexate mesilate],76.6 ± 4.5%,76 ± 3.7%
CCOC(=O)O[C@]1(C(=O)OCCl)CC[C@H]2[C@@H]3CCC4=CC(=O)C=C[C@]4(C)[C@H]3[C@@H](O)C[C@@]21C [Loteprednol etabonate],97.7 ± 3.6%,97.4 ± 3.5%
CC(=O)Oc1cc(C(F)(F)F)ccc1C(=O)O [Triflusal],94.5 ± 2.4%,91.77 ± 0.32%
COc1ccccc1N1CCN(CC(O)COc2cccc3ccccc23)CC1 (stereo not drawn) [Naftopidil dihydrochloride],97.4 ± 1.1%,110.22 ± 0.1%
CCCCN(CCCC)CCC(O)c1cc2c(Cl)cc(Cl)cc2c2cc(C(F)(F)F)ccc12 (configuration not stated) [Halofantrine hydrochloride],25.6 ± 6.2%,95.9%
O=C(O)c1cn(-c2ccc(F)cc2)c2cc(N3CCNCC3)c(F)cc2c1=O [Sarafloxacin],101 ± 4.1%,97 ± 2.4%
C/C(=C\C(=O)OCCCCCCCCC(=O)O)C[C@@H]1OC[C@H](C[C@@H]2O[C@H]2[C@@H](C)[C@H](C)O)[C@@H](O)[C@H]1O [Mupirocin],6.04 ± 2.9%,39.5 ± 8.5%
